# Measured values reported in the supplement of paper PMC10477191.
# ± gives the standard deviation of the averaged measurements.
# Experiments:
# Assay in all cases: odor-evoked OSN spike response (post minus pre-stimulus); higher = stronger neuronal excitation
# Conditions in all cases: odor dilution: 10^-4
# [1] = tested on: Drosophila ezoana antennal basiconic sensillum ab1
# Summary of the method: (§1)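 Spike frequency was compared between 1-second windows before and after each stimulus in Auto Spike software. That change, averaged over replicate sensilla, is the response. Each stimulus was a 500 ms air pulse over filter paper carrying 10 µl of odorant at 10^−4 in mineral oil or DMSO, delivered into a humidified, charcoal-filtered 1.5 l min^−1 stream. A tungsten electrode recorded at the base of antennal basiconic sensilla of restrained adult flies, with up to 3 sensilla per fly.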
# [2] = tested on: Drosophila ezoana antennal basiconic sensillum ab3
# Summary of the method: as §1
# [3] = tested on: Drosophila virilis antennal basiconic sensillum AB2
# Summary of the method: as §1
compound,measurement,setting,value
CC(C)=O [acetone],odor-evoked OSN spike response,[1],67.1 ± 24 spikes/s
same,odor-evoked OSN spike response,[2],63.3 ± 28 spikes/s
same,odor-evoked OSN spike response,[3],53.7 ± 24 spikes/s
